According to PubChem BioAssay (NCI):
The panel holds about 79,000 compounds, 15% with a hit somewhere; the sample as a whole holds those more often. No stated cut-off is given here; in the data, active means growth inhibition above about 70%; inactive means the rest.

Columns and labels:
[1] = NCI Yeast Anticancer Drug Screen. Data for the rad50 strain (AID 155);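 further: 0% = growth of vehicle-only cultures of the same strain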; conditions: S. cerevisiae rad50 strain growth inhibition; at 50.0 µM; active compounds read high
Procedure, shortened: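 Genetically altered yeast (DNA repair pathway); compound treatment; growth inhibition vs vehicle ctrl.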

[2] = NCI Yeast Anticancer Drug Screen. Data for the mec2-1 strain (AID 157); conditions: S. cerevisiae mec2-1 strain, at 50.0 µM, active compounds read high
Procedure, shortened: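 Cells of the genetically defined mec2-1 yeast strain are incubated with test compound. Inhibition of growth is calculated against vehicle-treated controls.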

[3] = NCI Yeast Anticancer Drug Screen. Data for the sgs1 mgt1 strain (AID 161);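 further: 0% = growth of cultures given vehicle only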; conditions: S. cerevisiae sgs1 mgt1 strain, at 50.0 µM, active compounds read high
Procedure, shortened: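 Test agents were incubated with a DNA-repair-mutant yeast strain. Growth was then read and compared against vehicle-treated controls.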

[4] = NCI Yeast Anticancer Drug Screen. Data for the cln2 rad14 strain (AID 165);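 further: 0% = growth equal to vehicle treated cultures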; conditions: S. cerevisiae cln2 rad14 strain, at 50.0 µM, active compounds read high
Procedure, shortened: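 The screen exposed genetically defined yeast (cln2 rad14) to test compounds and scored growth inhibition relative to vehicle-treated controls.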

[5] = NCI Yeast Anticancer Drug Screen. Data for the bub3 strain (AID 167); conditions: S. cerevisiae bub3 mutant strain, at 50.0 µM, active compounds read high
Procedure, shortened: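 Yeast carrying a defined mutation is treated with each compound, and growth is compared with that of vehicle-exposed cells to give inhibition.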

[6] = NCI Yeast Anticancer Drug Screen. Data for the mlh1 rad18 strain (AID 175); conditions: S. cerevisiae mlh1 rad18 strain growth inhibition; at 50.0 µM; active compounds read high
Procedure, shortened: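 Compound-treated yeast growth, normalised to vehicle controls. Strain bears defined DNA repair mutations.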

Measured: growth inhibition

CCC(C)(C)C(=O)Nc1cccc(OC(=O)NC)c1
inactive: [1] 2.1% | [2] -9.1% | [3] 9.85% | [4] -3.35% | [5] 13.2% | [6] -16.9%

CC(=O)NCN(C)[N+](=O)[O-]
inactive: [1] -9.6% | [2] -4.95% | [3] 8.85% | [4] -11% | [5] -19.8% | [6] -6.5%

COC(=O)c1ccccc1NC(C)=O
inactive: [1] -13.8% | [2] -9.25% | [3] -8.95% | [4] -38.4% | [5] -8.5% | [6] 2.15%

NNC(N)=NCCCC(N)C(=O)O (stereo not given)
inactive: [1] -22% | [2] -42% | [3] -34.3% | [4] 5.2% | [5] -45.6% | [6] -16.6%

[C-]#[O+].[C-]#[O+].[C-]#[O+].[Cr].c1ccc(P(CC[PH+](CC[PH+](CC[PH+](c2ccccc2)c2ccccc2)c2ccccc2)c2ccccc2)c2ccccc2)cc1 (stereo not given)
inactive: [1] 36.3% | [2] 13.6% | [3] 41.5% | [4] 18.6% | [5] 33.8% | [6] 37.8%

COC(=O)C1C(C)N1P(=O)(OC)OC (stereo not given)
inactive: [1] 7.3% | [2] 3.65% | [3] -7.55% | [4] -44% | [5] -4.3% | [6] 6.6%

N#CCc1ccc(CC#N)cc1
inactive: [1] 14.1% | [2] -10.6% | [3] -2.8% | [4] 16.6% | [5] -5.1% | [6] 1.45%

CC(C)N[C@@H]1CCC[C@H]1O
inactive: [1] 4.5% | [2] -0.1% | [3] -17.1% | [4] 11.7% | [5] 4.05% | [6] -19.5%

CC1CN1P(=O)(N1CCc2ccccc21)N1CC1C (stereo not given)
inactive: [1] -21.8% | [2] -7.9% | [3] -5.6% | [4] -24.7% | [5] 5.9% | [6] 0.85%

CC(=O)Cc1ccc2c(c1)OCO2
inactive: [1] 13.2% | [2] -11.4% | [3] -0.35% | [4] 1.1% | [5] -16.9% | [6] 22.9%

CC1=C(C)C(=O)O[C@@H]([C@](C)(O)[C@]2(O)CC[C@@]3(O)[C@@H]4C[C@H]5O[C@]56CC=CC(=O)[C@]6(C)[C@H]4CC[C@]23C)C1
inactive: [1] 45.1% | [2] 64.7% | [3] 43.8% | [4] 27.3% | [5] 45.9% | [6] 40.2%

COc1ccccc1OC (tested in a mixture with another compound)
inactive: [1] 22.5% | [2] 16.7% | [3] 26.4% | [4] -17.4% | [5] 14.2% | [6] 16.2%

Cc1ccc(O)cc1Cl
inactive: [1] -17.8% | [2] -39% | [3] -20.6% | [4] -7.65% | [5] -31.9% | [6] 1.75%

C[n+]1ccc2ccccc2c1-c1c2ccccc2cc[n+]1C
inactive: [1] 27.4% | [2] 3.65% | [3] -2.55% | [4] 18.9% | [5] 3% | [6] 6.05%

CC1=C(C)C(=O)O[C@@H]([C@](C)(O)[C@]2(O)CC[C@@]3(O)[C@@H]4C[C@H]5O[C@]56[C@@H](O)C=CC(=O)[C@]6(C)[C@H]4CC[C@]23C)C1
inactive: [1] 14.9% | [2] 24.9% | [3] 10.7% | [4] 13.4% | [5] 20.1% | [6] 12.8%

CCN(CC)CCN(CC)CC.CCN(CC)CCN(CC)CC.[Cu+2].[Cu+2].[O-][Cl+3]([O-])([O-])[O-].[OH3+].[OH3+]
inactive: [1] -2.85% | [2] 1.85% | [3] -0.35% | [4] 16.1% | [5] 12.6% | [6] 15.7%

CN(C)Cc1c[nH]c2ccc(F)cc12
inactive: [1] -27% | [2] -13.8% | [3] -15.2% | [4] 5.65% | [5] -11.8% | [6] -16.9%

NNC(=O)c1ccccc1
inactive: [1] -1.8% | [2] -2.05% | [3] -11.8% | [4] -36% | [5] -1.25% | [6] -19%

CCOP(=O)(CC(=O)c1cc2ccccc2[nH]1)OCC
inactive: [1] -3.5% | [2] 12.6% | [3] -2.1% | [4] 1.2% | [5] -8.1% | [6] -19.8%

CCCOC(=O)c1ccccc1N
inactive: [1] 6.05% | [2] -1.25% | [3] -1.55% | [4] -16.9% | [5] -4.75% | [6] -19.4%
